In PubChem BioAssay (NCI):
This is part of a sample that, as a whole, favours compounds with a hit. Of some 83,000 tested, about 20% had one in any assay.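 Each cell line was grown in a 96-well plate and treated with one concentration of compound for 48 hours. Values below 10 were considered active.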 Calls of active or inactive are those of the source.

test system: COLO 205 colon; assay: NCI-60 one-dose screen, 48 h (100 = growth as untreated, 0 = no growth, -100 = all killed); settings: 10 µM

| SMILES | growth |
| --- | --- |
| CC/C(=C(\c1ccc(O)cc1)c1ccc(OCCN(C)C(=O)COCCNC(=O)Cc2ccc3c(c2)CN([C@@H]2CCC(=O)NC2=O)C3=O)cc1)c1ccccc1 | 33.8% (inactive) |
| CC/C(=C(\c1ccc(O)cc1)c1ccc(OCCN(C)C(=O)CCOCCNC(=O)c2ccc3c(c2)CN([C@@H]2CCC(=O)NC2=O)C3=O)cc1)c1ccccc1 | 94.5% (inactive) |
| CC/C(=C(/c1ccc(O)cc1)c1ccc(OCCN(C)C(=O)CCOCCNC(=O)Cc2ccc3c(c2)CN([C@@H]2CCC(=O)NC2=O)C3=O)cc1)c1ccccc1 | 62.3% (inactive) |
| CC/C(=C(/c1ccc(O)cc1)c1ccc(OCCN(C)C(=O)COCCOCCNC(=O)Cc2ccc3c(c2)CN([C@@H]2CCC(=O)NC2=O)C3=O)cc1)c1ccccc1 | 31.2% (inactive) |
| CC/C(=C(\c1ccc(O)cc1)c1ccc(OCCNC)cc1)c1ccccc1 | 91% (inactive) |
